ClpP mod: qHTS Assay for Activators of ClpP; ATP-dependent Clp protease proteolytic subunit (Bacillus subtilis (strain 168)), P80244; purified B. subtilis ClpP, FRET peptide cleavage, 20 min; Potency, µM (series often up to 57.5 µM); actives 1.9% (n = 340,000); active = well fitted falling curve with a large enough effect; inconclusive = small, poorly fitted or top-dose-only effect; inactive = no such curve, though single readings can be large or run the other way; also: the source files actives as falling curves though it sought activators and does not explain the sign; nearly all actives have a fitted effect of over 65% in size
Target sequence (P80244 whole entry, looked up): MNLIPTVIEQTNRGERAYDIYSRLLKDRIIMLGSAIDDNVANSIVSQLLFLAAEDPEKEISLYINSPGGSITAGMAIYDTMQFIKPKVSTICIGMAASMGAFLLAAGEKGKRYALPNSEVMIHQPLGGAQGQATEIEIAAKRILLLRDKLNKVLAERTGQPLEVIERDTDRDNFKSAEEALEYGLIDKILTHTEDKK
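FRET quenching reversal measured ClpP activation: 10 microg/mL B. subtilis ClpP at pH 8 with the FRET-FV decapeptide, read at 430 nm after 320 nm excitation. The 20-min minus 0-min signal was scaled between DMSO/no-enzyme wells and ADEP (5.8 microM final).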
NPSR antag: neuropeptide S receptor (human) antagonism, cAMP | CHO-NPSR cells, cAMP TR-FRET, antagonist mode | Potency, µM (series often up to 38.3 µM), usual class: inhibitors | actives 1% (n = 220,000) | AID 1461; also: nearly all actives have a fitted effect of over 50% in size
Target sequence (Q6W5P4 whole entry, looked up): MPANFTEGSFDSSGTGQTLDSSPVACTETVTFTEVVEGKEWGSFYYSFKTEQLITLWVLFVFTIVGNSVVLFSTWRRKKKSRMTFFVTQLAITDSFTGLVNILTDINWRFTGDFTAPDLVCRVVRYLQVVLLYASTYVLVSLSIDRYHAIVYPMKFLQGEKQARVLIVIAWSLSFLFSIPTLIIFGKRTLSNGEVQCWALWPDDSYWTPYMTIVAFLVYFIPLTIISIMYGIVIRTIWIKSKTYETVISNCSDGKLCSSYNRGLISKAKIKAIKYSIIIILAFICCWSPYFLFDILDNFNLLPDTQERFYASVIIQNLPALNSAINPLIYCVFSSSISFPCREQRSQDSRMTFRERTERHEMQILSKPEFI
IL2 activator: activates IL-2 in a cell-based reporter assay. AID 652025. activation, % (series mostly up to about 46 µM). IL-2 activation reporter assay, cell-based qHTS; stimulated with anti-CD3/CD4/CD28 beads; in transgenic mouse T cells. actives 0.065% (n = 360,000); in the data active = activation above about 50%; inconclusive = mostly about 30% to 49%
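Readout: EGFP and DsRed signals by fluorescent plate cytometry. Unstimulated transgenic mouse T cells received compound 60 min before antibody-bead stimulation, then incubated 18 h at 37 degrees C.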
PKM2 act: increases activity of human pyruvate kinase M2; P14618; purified PKM2, Kinase-Glo ATP luminescence, activation; response scale: 0% is enzyme alone, no compound; Potency, µM (doses to about 57.5 µM), most hits filed as activators; actives 0.34% (n = 260,000); AID 1631; also: nearly all actives have a fitted effect of over 55% in size
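Purified hPK-M2 (>95% pure) converted ADP (0.1 mM final) to ATP with 0.5 mM PEP in 50 mM imidazole pH7.2, KCl, MgCl2, Tween 20, BSA; 1 h at room temperature. ATP detected by Kinase-Glo luminescence.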
Hits are given with their value; - = inactive; ? = inconclusive; . = no result shown; ! = not confirmed by another sample. Shown are actives, neighbours in structure and some others; about 2% of the full set was active somewhere. Unless noted, calls follow the shape of the dose curve; as a rule, active = well fitted curve in the direction sought with a large enough effect; inconclusive = small, poorly fitted or top-dose-only effect, or another doubt; inactive = no such curve, though single readings can be large; an effect the other way counts as inactive or inconclusive.

SMILES | ClpP mod | NPSR antag | IL2 activator | PKM2 act
CC1=CC(C)(C)Nc2ccccc21 | 28.2µM! | - | - | -
COc1ccc(NC(C)c2cc(Cl)ccc2O)cc1 (stereo unspecified) | 3.2µM | - | - | -
COc1cc(NC(=O)c2cc(Cl)ccc2Cl)ccc1-c1cc2ccccc2oc1=O | 28µM | - | - | -
CCOC(=O)c1[nH]c2ccccc2c1NC(=O)CN1CCCCC1 | - | - | - | -
CC1CCN(C(=O)COC(=O)c2cc(Cl)cc(Cl)c2N)CC1 | 28µM | - | - | -
CCCCN(C(=O)CC1OC(=O)c2ccccc21)c1c(N)n(CCCC)c(=O)[nH]c1=O (stereo unspecified) | - | . | - | .
COc1cc(C2C(C(=O)c3ccc(C)o3)=C(O)C(=O)N2CCN2CCOCC2)ccc1OCCC(C)C (stereo unspecified) | - | . | - | -
COc1cccc(C(=O)Oc2ccc(N3C(=O)CCC3=O)c(C)c2)c1 | . | - | - | -
O=C(COc1ccc(S(=O)(=O)N2CCCCC2)cc1)Nc1ccccc1F | - | . | - | -
CC(=O)Nc1ccc(OCCOc2ccccc2C(C)=O)cc1 | . | . | - | .
CC(=O)Nc1cc(S(=O)(=O)Nc2cccc(C)c2)c(C)cc1C | - | - | - | -
CN(C)C(CNC(=O)c1cccs1)c1ccco1 (stereo unspecified) | - | . | - | .
Cc1cc2c(cc1S(=O)(=O)N1CCOCC1)NC(=O)CO2 | . | . | - | -
CCOc1ccccc1C(=O)NCC(=O)OCCCOC(=O)CNC(=O)c1ccccc1OCC | - | . | - | .
CC(=NCCc1c(C)[nH]c2ccc(OC(F)(F)F)cc12)C1=C(O)CC(c2ccccc2)CC1=O (stereo unspecified) | . | 10µM | - | -
O=Cc1s/c(=N\S(=O)(=O)c2ccccc2)n(CCCCl)c1Cl | - | 10µM | - | ?
C=CCOC(=O)Nc1c(C(=O)OC)[nH]c2ccc(Cl)cc12 | 31.6µM | - | - | -
CCOC(=O)CNC(=O)CSc1nc2ncc(Br)cc2[nH]1 | 16µM | ? | - | -
Cc1cc(C)c(NS(=O)(=O)c2ccc3c(c2)NC(=O)C(C)C(=O)N3)c(C)c1 (stereo unspecified) | - | . | - | -
O=C(NCc1ccccn1)c1ccc(N2CCCC2=O)cc1 | - | - | - | -
CCOC(=O)c1ccccc1NC(=O)COC(=O)CSCC(=O)Nc1cc(C)on1 | - | . | - | .
COc1ccc(C2=NN(C(=O)C(O)c3ccccc3)C(O)(C(F)(F)F)C2)cc1 (stereo unspecified) | . | . | - | .
O=C(NCc1ccccc1)c1nccnc1CO | 15.8µM | . | - | .
C=CCc1cccc2cc(C(=O)NNC(=O)CC#N)c(=O)oc12 | . | - | - | -
COc1cc(NC(=O)c2ccco2)c(C(=O)O)cc1OC | - | - | - | -
SMILES | ClpP mod | NPSR antag | IL2 activator | PKM2 act
CC1(C)CC2(CC(c3ccccc3F)c3ccc(O)c(O)c3O2)NC(=S)N1 (stereo unspecified) | . | - | - | 2.8µM
COCCNS(=O)(=O)c1ccc2c(c1)oc(=O)c1cc(S(=O)(=O)NCCOC)ccc12 | . | - | . | ?
CC1CCC2(CC1)NC(=O)N(NC(=O)CSc1nnc(NC3CC3)s1)C2=O (stereo unspecified) | - | . | - | .
COc1ccccc1CNc1nc(NC(C)C)nc2cc(-c3ccccc3)sc12 | ? | . | - | .
CCNC(=O)N1c2ccc(OC)cc2C(C)=CC1(C)C | 32µM | - | - | -
CCS(=O)(=O)NCCc1cc2ccc(C)cc2[nH]c1=O | 28µM | - | - | -
O=c1c2cc3ccccc3n2cnn1Cc1ccccc1F | ? | - | - | -
COCc1cc(C)nc(N2CCCCC2)c1C#N | 22.4µM | - | - | -
CC(C)NC(C(=O)Nc1cc(Cl)cc(Cl)c1)c1ccccc1 (stereo unspecified) | 28.2µM | - | - | -
O=C(NCC1CCCCC1)c1ccc2nc([C@@H]3O[C@H](CO)[C@H](O)[C@H](O)[C@H]3O)[nH]c2c1 | - | . | - | .
CCCCCC(=O)NNC(=O)c1ccc(F)cc1 | 2.82µM | - | - | -
COc1ccc(OC)c(C(c2nnnn2C2CCCC2)N2CCN(c3ccccc3F)CC2)c1 (stereo unspecified) | 25.1µM | ? | - | -
Cc1ccc2cc(C#N)c(NCCNC(=O)C3CCC3)nc2c1C | 16µM | - | - | -
CCOC(=O)Cc1csc(NC(=O)c2ccc(Cl)s2)n1 | - | . | - | .
CN(C)CCN(C(=O)c1ccc(S(=O)(=O)N(C)CC2CCCO2)cc1)c1nc2cc3c(cc2s1)OCO3 (stereo unspecified) | - | . | - | -
COc1ccc(N(C(=O)CSCC(=O)Nc2cc(C)on2)C(C(=O)NC2CCCCC2)c2ccc(O)c(O)c2)cc1 (stereo unspecified) | - | - | - | ?
O=C(Cc1ccc(Cl)cc1)Nc1ccc(NC(=O)c2ccccc2)cc1 | ? | - | - | -
O=C(CC1CCCCC1)N1CCN(c2ccccn2)CC1 | 32µM | - | - | -
CCC(C)NC(=O)c1[nH]c2cc(OC)ccc2c1Sc1ccc(C)cc1 (stereo unspecified) | 28µM | . | . | .
CCN1CCN(c2oc(-c3ccc(OC)cc3)nc2C#N)CC1 | 3.2µM | . | - | .
CC1=NN2C(=N)/C(=C\c3cc(C)n(-c4cccc(C)c4)c3C)C(=O)N=C2S1 | - | 13µM | - | -
Cc1ccc(C)c(-n2ccnc2SCC(=O)O)c1 | - | - | - | -
CCC(=O)NCCCNc1nc2c(C)cccc2cc1C#N | . | - | - | -
Cc1cc(C)nc(N2CCC(C(=O)O)CC2)n1 | 20µM | ? | - | -
c1cncc(CSc2nnc3ccc(-c4cccs4)nn23)c1 | - | - | - | 25.1µM
SMILES | ClpP mod | NPSR antag | IL2 activator | PKM2 act
CCc1ccc(NC(=O)CSc2nc(=O)n3cc(C)ccc3n2)cc1 | 25µM | . | - | .
NC(=O)c1ccccc1NS(=O)(=O)c1ccccc1 | 28µM | - | - | -
COCCn1c(=S)[nH]c2cc(C(=O)NCc3ccccc3)ccc2c1=O | - | . | - | .
O=C(NNc1ccc(C(F)(F)F)cc1[N+](=O)[O-])c1ccc(NS(=O)(=O)c2ccc(F)cc2)cc1 | - | 10µM | - | -
Cc1nn(CCc2nn[nH]n2)c2nc(-c3ccccc3)cc(C(F)(F)F)c12 | - | - | - | -
COc1cc(-c2nc3ccccn3c2/N=C/c2ccccc2)ccc1O | 31.6µM | ? | - | -
N#CC(C(=O)NCCc1ccccc1)c1nc2ccccc2nc1N1CCCCC1 (stereo unspecified) | - | - | - | -
CC(=O)NCCc1cc2cc(C)c(C)cc2[nH]c1=O | ? | - | - | -
CN(C)c1nc(-c2ccccc2)c2cnn(Cc3ccccc3)c2n1 | 28µM | - | - | -
CC(C)(C)OC(=O)N1CCC(c2c(C(=O)N3CCCCC3)cnn2-c2cccc(F)c2)CC1 | - | . | . | .
O=C(NC1CCCCCC1)c1cc2ccccc2oc1=O | . | . | - | -
COc1cc(OC)cc(C(=O)OCC(=O)NC2CCCCCC2)c1 | - | . | - | .
Cc1cccc(CN2C(=O)N/C(=C/c3ccc(C)s3)C2=O)c1 | - | - | - | -
COC(=O)C1CSC(C(=O)OC)N1C(=O)Nc1ccc(Cl)cc1 (stereo unspecified) | 31.6µM | - | - | -
Cn1c(CN2CCOCC2)nc2cc(NC(=O)c3ccccc3[N+](=O)[O-])ccc21 | - | . | . | .
